Most compounds without a hit are left out; they make up all but 4.8% or so of the library.
APP 5'UTR act: APP 5'UTR luciferase reporter activation; SH-SY5Y APP 5'UTR luciferase reporter, luminescence; zero percent = DMSO vehicle wells; activation, % at 2 µM; 190,000 compounds, 1% hits; AID 1276;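 active means activation above a set limit, based on mean plus 3 SD of controls, cut at about 140% in these data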
Hsp70 activator: transcriptional activators of Hsp70; HeLa Hsp70 promoter luciferase reporter, luminescence; scaled: vehicle 0, proteasome-inhibitor control 100%; activation, % at 10 µM; 200,000 compounds, 0.04% hits; AID 1203;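 active means activation above the mean across all tested compounds plus 3 SD, cutoff set per campaign, cut at about 5.5% in these data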
STAT1 activator: increases IFN-gamma driven STAT1 reporter signal; NIH 3T3 STAT1-luciferase reporter, luminescence; 100% = IFN-gamma alone, no compound; activation (% of control), % at 5.5 µM; 200,000 compounds, 2.6% hits; AID 932;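 active means activation above the screen-wide mean activation plus 3 SD, cut at about 130% in these data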
NF-kB expr up: raises NF-kB expression in human neuronal cells; 190,000 compounds, 1.6% hits; fold change at 12.5 µM; NF-kB reporter expression; stronger effect = higher value; AID 1239; in the data active means fold change above about 3.3
APP transl inh: APP translation inhibition; inhibition, % at 2 µM; SH-SY5Y APP 5'UTR-luciferase reporter, luminescence; 190,000 compounds, 0.82% hits;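 active means inhibition above a set limit, derived from the sample mean plus 3 SD, cut at about 45% in these data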
Wee1 stabilizer: inhibitors of human Wee1 degradation | P30291 | reporter increase, % at 5 µM | HeLa Luc-Wee1K328M stability, luciferase luminescence; 100% = proteasome inhibitor MG132 effect | 220,000 compounds, 1.2% hits;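 active means activation above the mean of all tested compounds plus 3 SD, set per screening run, cut at about 8.8% in these data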;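 further: cells exposed to compound for 20 h before luminescence read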
Wee1 degr conf: confirmation of human Wee1 degradation inhibitors; shares compounds with Wee1 stabilizer; activation, % at 5 µM; HeLa Luc-Wee1K328M degradation, luminescence; vehicle 0%, proteasome-blocked wells 100%; AID 1410; 1,100 compounds, 4% hits; in the data active means activation above about 8.9%
Hits are given with their value; i = inactive; nt = not tested or not shown.

SMILES	APP 5'UTR act	Hsp70 activator	STAT1 activator	NF-kB expr up	APP transl inh	Wee1 stabilizer	Wee1 degr conf
COc1cc(NC(C)=O)ccc1-c1cc2ccccc2oc1=O	i	i	i	i	i	15	i
Cc1ccc2nc(Cl)c(C3CC(c4ccco4)=NN3C(=O)CCCC(=O)O)cc2c1 (centres undefined)	nt	nt	nt	nt	nt	i	nt
COc1cc(C(=O)NCc2nnc(SCC(=O)Nc3nc4ccccc4s3)o2)cc(OC)c1OC	i	i	i	i	i	12	i
CCCCCCCC1(C)NC(=O)N(c2ccccc2)N1 (centres undefined)	i	i	i	i	i	14	i
Cc1ccc(NC(=S)NNC(=O)Nc2ccccc2)cc1	i	i	i	i	i	14	i
O=C(CSc1nnc(CNC(=O)c2cccs2)o1)Nc1ccccc1	i	i	i	i	i	18	i
c1ccc(CCNc2nc(-c3ccncc3)cs2)cc1	i	i	i	i	i	i	nt
O=C(NC1(C(F)(F)F)N=C(c2ccccc2)NC1=O)c1ccccc1 (centres undefined)	i	i	i	i	i	i	nt
COc1ccc(C2CC(c3cccs3)=NN2C(=O)CSc2nc3c(cnn3-c3ccccc3)c(=O)[nH]2)cc1 (centres undefined)	i	i	i	i	i	i	nt
CCCCNS(=O)(=O)c1ccc2nc(SCC(=O)N3CC(C)OC(C)C3)[nH]c2c1 (centres undefined)	i	i	i	i	i	i	nt
CCCCn1c(-c2cccs2)nc2nc3ccccc3nc21	i	i	i	i	i	13	i
O=C(N/N=C/c1ccco1)c1cc(=O)[nH]c2ccccc12	i	i	i	i	i	28	i
COc1ccc(-c2csc(=Nc3c(C)n(C)n(-c4ccccc4)c3=O)n2C(C)(C)C)cc1	i	i	i	i	i	i	nt
CCOc1ccccc1NC(=O)Cn1nnc(C(=O)Nc2ccc(C)cc2)c1N	i	i	i	i	i	i	nt
N#Cc1cnc(SCCc2ccccc2)nc1N	i	i	i	i	i	28	i
CCN(CC)CCOc1cc2c(nn1)Oc1ccccc1N2C	i	i	i	i	i	i	nt
Cn1c(COc2ccc3ccccc3c2)nnc1SCC(N)=O	i	i	i	i	i	i	nt
COC(=O)/C=C/c1ccc(OC(=O)OC)c(OC(=O)OC)c1	i	i	i	i	i	12	i
Cc1ccc(S(=O)(=O)N(C)CCCC(=O)NC(C)(C)C)cc1	i	i	i	i	i	12	i
COc1cc(/C=N/Nc2ccc(S(N)(=O)=O)cc2[N+](=O)[O-])cc(OC)c1O	nt	nt	nt	nt	nt	11	i
O=c1[nH]c2ccc(NC(=S)NCc3ccccc3)cc2[nH]1	nt	nt	nt	nt	nt	i	nt
Cc1nc2ccccc2n1S(=O)(=O)c1ccc(Br)cc1	i	i	i	i	i	i	nt
CC1CC(C)CN(C(=O)Nc2ccccc2F)C1 (centres undefined)	nt	nt	nt	nt	nt	19	i
Cc1nnc(SCc2nnc(-c3ccccc3Br)o2)n1-c1ccccc1	i	i	i	i	i	i	nt
O=C(NCC1CCCO1)C(c1cccnc1)N(C(=O)Cc1cccs1)c1ccccc1 (centres undefined)	i	i	i	i	i	17	i
SMILES	APP 5'UTR act	Hsp70 activator	STAT1 activator	NF-kB expr up	APP transl inh	Wee1 stabilizer	Wee1 degr conf
N#Cc1ccccc1OCC(=O)NC(=O)NCc1ccccc1	i	i	i	i	i	15	i
CCN(CC)CCCNc1nc2ccccc2[nH]1	i	i	i	i	i	i	nt
CC1(C)NC(=O)N(CCCCOc2ccccc2[N+](=O)[O-])C1=O	i	i	i	i	i	11	i
COc1cccc(/C=N/NC(=O)C(=O)N/N=C/c2cccc(OC)c2O)c1O	i	i	i	i	i	i	nt
Cc1nc(CNC(=O)c2cc(COc3c(F)cccc3F)on2)cs1	nt	nt	nt	nt	nt	i	nt
CCOc1ccc(-n2c(SCC(=O)Nc3cc(OC)c([N+](=O)[O-])cc3C)nc3ccccc32)cc1	i	i	i	i	i	i	nt
CC(C)CCN1CCN(Cc2ccc(C#CC(C)(C)O)s2)CC1CCO (centres undefined)	i	i	i	i	i	11	i
COc1ccc(/C=C/C(=O)O/N=C(\N)c2ccccc2)cc1OC	i	i	137	i	i	17	i

High-throughput results: PubChem, several laboratories
